Drawing on PubChem BioAssay (NCATS), this text covers activity, activity change, negative = inhibition and Potency for 14 compounds.

Experiment [1] has as its target Catechol O-methyltransferase (Homo sapiens) (UniProt P21964). Put plainly: Confirmatory Screen for Target Class Profiling of Small Molecule Inhibitors of Methyltransferases (AID 1745852; calls by dose curve; on activity change, negative = inhibition: on the % scale 0 is the no-effect control and ±100 the full control effect). The note with it: MTase-Glo luminescence, SAH detection, recombinant enzyme; measured here: COMT max response; stronger effect = lower value.
The target of experiment [2] is Guanidinoacetate N-methyltransferase (Homo sapiens) (UniProt Q14353). The experiment is described as above. The note with it: MTase-Glo luminescence, SAH detection, recombinant enzyme; activity change, negative = inhibition: at 57.3 µM (top of the series) unless noted; series mostly up to 57.3 µM.
For experiment [3], the target named is Nicotinamide N-methyltransferase (Homo sapiens) (UniProt P40261). The description is as above. To be noted: MTase-Glo luminescence, SAH detection, recombinant enzyme; measured here: NNMT max response; stronger effect = lower value.
Experiment [4] deals with Phenylethanolamine N-methyltransferase (Homo sapiens) (UniProt P11086). The description is as above. To be noted: MTase-Glo luminescence, SAH detection, recombinant enzyme; measured here: PNMT max response; stronger effect = lower value.
For experiment [5], the system named is astro. Put plainly: Drug repurposing screens with cells derived from glioblastoma tumor samples (AID 1345199). Further: on the % scale 0 is the no-effect control and ±100 the full control effect; nearly all actives have a fitted effect of over 40% in size. The note with it: viability, ATP luminescence, 48 h; series mostly up to 45.9 µM. The method in brief: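 Primary testing used CD133+ neurospheres from four GBM patients, seven concentrations, 48 h exposure and ATP-based viability; confirmation added three slower-growing patient lines.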

Experiment [6] in a line: Primary fluorescence-based thiol-reactive (MSTI) qHTS assay for identification of artifact compounds. (AID 1845221).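 Further: thiol-reactive compounds lower the probe fluorescence signal; nearly all actives have a fitted effect of over 65% in size.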 The note with it: MSTI thiol-reactivity probe, 1 h; series mostly up to 53.8 µM. The method in brief: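 Curve-fitted percent inhibition (4-parameter Hill) derived from fluorescence, Ex 525/Em 598 nm, scaled with Acetyl-MSTI and MSTI; 1 h incubation at room temperature.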

Experiment [7] deals with C33A. Put plainly: Primary qHTS to identify gynecologic anti-cancer compounds using libraries of approved drugs and bioactive compounds (AID 1345084). Further: nearly all actives have a fitted effect of over 55% in size. Further: potency means the concentration at half of the fitted maximal effect. The note with it: Gynecologic cancer cell panel viability, ATPlite luminescence, 48 h; series mostly up to 57.5 µM. The method in brief:
(§1)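 Cytotoxicity screen measuring ATP content by luciferase luminescence. Each compound is applied at five concentrations for 48 h at 37 C with 5% CO2.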
(Quantitative high-throughput screening tests each substance at several concentrations.)

In experiment [8] the test system is CASKI. Described as above. To be noted: Gynecologic cancer cell panel viability, ATPlite luminescence, 48 h; series mostly up to 57.5 µM. The method, boiled down:
as §1
A general note: ATP-based viability assays read luminescence as a measure of living cells.

Experiment [9] relates to PA-1. The experiment is described as above. To be noted: Gynecologic cancer cell panel viability, ATPlite luminescence, 48 h; series mostly up to 57.5 µM. The method, boiled down: as §1
Experiment [10] addresses Cytochrome P450 2D6 (Homo sapiens) (UniProt P10635). Put plainly: Cytochrome P450 family 2 subfamily D member 6 (CYP2D6) small molecule antagonists: luciferase biochemical (cell-free) qHTS assay (AID 1645840; active means well fitted curve in the direction sought with a large enough effect in the repeat runs; an effect the other way counts as inactive or inconclusive; further: potency means the concentration at half of the fitted maximal effect; nearly all actives have a fitted effect of over 55% in size). The note with it: P450-Glo CYP2D6 enzyme, luciferin luminescence, 1 h; series mostly up to 57.4 µM. The method, boiled down:
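P450-Glo CYP2D6 system: proluciferin substrate converted by enzyme to luciferin, read by luminescence proportional to activity. Enzyme-substrate mix with compound 10 min at room temperature, then NADPH regeneration 1 h before detection reagent.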

For experiment [11], the target named is Cytochrome P450 2C9 (Homo sapiens) (UniProt P11712). Put plainly: Cytochrome P450 family 2 subfamily C member 9 (CYP2C9) small molecule antagonists: luciferase biochemical (cell-free) qHTS assay (AID 1645842; active means well fitted curve in the direction sought with a large enough effect in the repeat runs; an effect the other way counts as inactive or inconclusive; further: nearly all actives have a fitted effect of over 55% in size; further: potency means the concentration at half of the fitted maximal effect; on activity change, negative = inhibition: on the % scale 0 is the no-effect control and ±100 the full control effect). The note with it: P450-Glo CYP2C9 enzyme assay, luciferin luminescence; series mostly up to 57.4 µM. The method in brief:
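P450-Glo CYP2C9 system: proluciferin substrate with enzyme in mix containing 0.4% BSA, 10 min at room temperature, then NADPH regeneration solution added and incubated 1 h at 37C. Detection reagent stopped reaction; luminescence read after 20 min as RLU.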

The test system of experiment [12] is Es-2. Put plainly: Primary qHTS to identify gynecologic anti-cancer compounds using libraries of approved drugs and bioactive compounds (AID 1345084). Further: nearly all actives have a fitted effect of over 55% in size. Further: potency means the concentration at half of the fitted maximal effect. To be noted: Gynecologic cancer cell panel viability, ATPlite luminescence, 48 h; series mostly up to 57.5 µM. The method in brief: as §1
For experiment [13], the system named is Tov-21-G. The experiment is described as above. The note with it: Gynecologic cancer cell panel viability, ATPlite luminescence, 48 h; series mostly up to 57.5 µM. The method, boiled down:
as §1

For experiment [14], the target named is Ubiquitin carboxyl-terminal hydrolase 1 (Homo sapiens) (UniProt O94782). Put plainly: Inhibitors of USP1/UAF1: Pilot qHTS (AID 504865).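 Further: rhodamine fluorescence freed from ubiquitin-rhodamine substrate followed over time; top concentration of the series differs between compounds; on the % scale 0 is the no-effect control and ±100 the full control effect; nearly all actives have a fitted effect of over 35% in size.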 To be noted: purified USP1/UAF1, Ub-rhodamine cleavage fluorescence; series mostly up to 114 µM. The method, boiled down:
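In 50mM HEPES pH 7.8 containing 0.5mM EDTA, 1mM TCEP, 0.1 mg/ml BSA and 0.01% Tween-20, 1nM USP1/UAF1 is exposed to compound for 15 min, then Ub-Rho (150nM final) is added and fluorescence is read over time.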

For experiment [15], the system named is Zika virus NS2B-NS3 protease. Description: Primary screen GU AMC qHTS for Zika virus inhibitors (AID 1347154).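 Further: 0% = no-inhibitor control and -100% = no-enzyme control; nearly all actives have a fitted effect of over 70% in size.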 To be noted: Zika NS2B-NS3 unlinked protease, AMC fluorogenic substrate; series mostly up to 54.1 µM. The method, boiled down: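 Unlinked Zika NS2B hydrophilic domain/NS3 protease domain noncovalent complex (25 nM final) in 10 mM Tris-HCl pH 8.0, 0.01% Tween 20, with AMC peptide substrate. Fluorescence (ex 340, em 450 nm) change over 15 min, room temperature; percent inhibition fitted to 4-parameter Hill equation.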

The nature of experiment [16]: Primary qHTS for small molecule stabilizers of the endoplasmic reticulum resident proteome: Secreted ER Calcium Modulated Protein (SERCaMP) assay (AID 1508630). Further: on the % scale 0 is the no-effect control and ±100 the full control effect. The note with it: SH-SY5Y GLuc-SERCaMP (Gaussia luciferase released on ER calcium loss) secretion, thapsigargin, luminescence; series mostly up to 38.4 µM. The method, boiled down: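 The SH-SY5Y reporter protocol was run at 3 concentrations up to 38.3 uM (primary) or 11 concentrations (follow-up): 16 h compound, 100 nM thapsigargin for 4 h, then extracellular luciferase luminescence.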

In experiment [17] the test system is CAOV3. Description: Primary qHTS to identify gynecologic anti-cancer compounds using libraries of approved drugs and bioactive compounds (AID 1345084). Further: nearly all actives have a fitted effect of over 55% in size. Further: potency means the concentration at half of the fitted maximal effect. The note with it: Gynecologic cancer cell panel viability, ATPlite luminescence, 48 h; series mostly up to 57.5 µM. The method, boiled down: as §1
Experiment [18] concerns SKOV3. Described as above. The note with it: Gynecologic cancer cell panel viability, ATPlite luminescence, 48 h; series mostly up to 57.5 µM. The method, boiled down:
as §1

Inconclusive results are not listed. Activity calls are given as the source filed them. Unless noted, the call rests on the fitted dose curve; in most records, active means well fitted curve in the direction sought with a large enough effect; inconclusive means small, poorly fitted or top-dose-only effect, or another doubt; inactive means no such curve, though single readings can be large; an effect the other way counts as inactive or inconclusive.

Phenylethanolamine N-methyltransferase (Homo sapiens), sequence (P11086 whole entry, looked up): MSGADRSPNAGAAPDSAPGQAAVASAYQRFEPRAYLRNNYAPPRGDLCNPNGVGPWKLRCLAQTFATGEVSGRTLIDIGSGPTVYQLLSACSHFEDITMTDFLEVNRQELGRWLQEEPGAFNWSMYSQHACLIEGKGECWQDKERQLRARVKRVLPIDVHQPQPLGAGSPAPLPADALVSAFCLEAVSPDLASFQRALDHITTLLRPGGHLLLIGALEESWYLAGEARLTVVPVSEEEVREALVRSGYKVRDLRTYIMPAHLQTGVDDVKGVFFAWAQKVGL
Nicotinamide N-methyltransferase (Homo sapiens), sequence (P40261 whole entry, looked up): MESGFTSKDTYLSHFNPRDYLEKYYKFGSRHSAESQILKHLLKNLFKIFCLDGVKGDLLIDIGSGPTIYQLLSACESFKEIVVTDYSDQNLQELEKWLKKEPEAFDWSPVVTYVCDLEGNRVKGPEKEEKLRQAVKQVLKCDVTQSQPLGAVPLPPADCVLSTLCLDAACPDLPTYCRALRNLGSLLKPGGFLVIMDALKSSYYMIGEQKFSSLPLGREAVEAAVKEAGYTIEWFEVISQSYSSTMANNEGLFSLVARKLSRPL
Catechol O-methyltransferase (Homo sapiens), sequence (P21964 whole entry, looked up): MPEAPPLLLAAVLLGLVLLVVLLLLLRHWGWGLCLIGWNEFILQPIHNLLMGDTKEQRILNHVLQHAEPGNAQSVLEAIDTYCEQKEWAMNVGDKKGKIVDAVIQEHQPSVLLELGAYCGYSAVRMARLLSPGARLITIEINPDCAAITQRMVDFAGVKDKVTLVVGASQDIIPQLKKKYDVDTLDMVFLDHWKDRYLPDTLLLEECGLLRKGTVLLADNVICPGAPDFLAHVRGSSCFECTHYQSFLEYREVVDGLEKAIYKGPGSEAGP
Cytochrome P450 2C9 (Homo sapiens), sequence (P11712 whole entry, looked up): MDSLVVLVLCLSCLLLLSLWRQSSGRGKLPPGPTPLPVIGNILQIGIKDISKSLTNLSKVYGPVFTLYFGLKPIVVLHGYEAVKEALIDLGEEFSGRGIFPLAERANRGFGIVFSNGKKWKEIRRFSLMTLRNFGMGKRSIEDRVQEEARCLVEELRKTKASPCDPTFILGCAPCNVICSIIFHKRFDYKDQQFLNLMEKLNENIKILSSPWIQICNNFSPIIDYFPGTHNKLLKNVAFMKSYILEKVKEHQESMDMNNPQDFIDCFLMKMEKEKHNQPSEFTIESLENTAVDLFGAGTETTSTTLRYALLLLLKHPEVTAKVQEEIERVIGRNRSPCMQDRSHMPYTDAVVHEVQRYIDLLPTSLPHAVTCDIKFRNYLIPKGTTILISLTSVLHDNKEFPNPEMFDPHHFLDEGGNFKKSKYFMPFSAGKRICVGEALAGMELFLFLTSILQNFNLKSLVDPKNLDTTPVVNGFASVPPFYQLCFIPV
Cytochrome P450 2D6 (Homo sapiens), sequence (P10635 whole entry, looked up): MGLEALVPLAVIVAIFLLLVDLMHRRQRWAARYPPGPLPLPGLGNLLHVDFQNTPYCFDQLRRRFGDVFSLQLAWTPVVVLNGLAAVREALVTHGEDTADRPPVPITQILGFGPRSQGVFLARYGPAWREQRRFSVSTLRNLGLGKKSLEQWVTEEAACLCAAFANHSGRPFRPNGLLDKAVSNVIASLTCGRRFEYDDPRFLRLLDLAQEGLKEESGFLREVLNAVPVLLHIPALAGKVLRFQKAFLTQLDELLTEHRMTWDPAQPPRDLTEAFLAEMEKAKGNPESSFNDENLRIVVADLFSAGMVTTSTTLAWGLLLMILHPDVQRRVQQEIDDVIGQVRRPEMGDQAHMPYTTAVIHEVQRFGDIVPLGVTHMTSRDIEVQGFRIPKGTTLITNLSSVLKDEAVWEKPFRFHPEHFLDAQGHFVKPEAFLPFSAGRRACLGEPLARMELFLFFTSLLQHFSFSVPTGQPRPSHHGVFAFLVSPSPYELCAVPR
Ubiquitin carboxyl-terminal hydrolase 1 (Homo sapiens), sequence (O94782 whole entry, looked up): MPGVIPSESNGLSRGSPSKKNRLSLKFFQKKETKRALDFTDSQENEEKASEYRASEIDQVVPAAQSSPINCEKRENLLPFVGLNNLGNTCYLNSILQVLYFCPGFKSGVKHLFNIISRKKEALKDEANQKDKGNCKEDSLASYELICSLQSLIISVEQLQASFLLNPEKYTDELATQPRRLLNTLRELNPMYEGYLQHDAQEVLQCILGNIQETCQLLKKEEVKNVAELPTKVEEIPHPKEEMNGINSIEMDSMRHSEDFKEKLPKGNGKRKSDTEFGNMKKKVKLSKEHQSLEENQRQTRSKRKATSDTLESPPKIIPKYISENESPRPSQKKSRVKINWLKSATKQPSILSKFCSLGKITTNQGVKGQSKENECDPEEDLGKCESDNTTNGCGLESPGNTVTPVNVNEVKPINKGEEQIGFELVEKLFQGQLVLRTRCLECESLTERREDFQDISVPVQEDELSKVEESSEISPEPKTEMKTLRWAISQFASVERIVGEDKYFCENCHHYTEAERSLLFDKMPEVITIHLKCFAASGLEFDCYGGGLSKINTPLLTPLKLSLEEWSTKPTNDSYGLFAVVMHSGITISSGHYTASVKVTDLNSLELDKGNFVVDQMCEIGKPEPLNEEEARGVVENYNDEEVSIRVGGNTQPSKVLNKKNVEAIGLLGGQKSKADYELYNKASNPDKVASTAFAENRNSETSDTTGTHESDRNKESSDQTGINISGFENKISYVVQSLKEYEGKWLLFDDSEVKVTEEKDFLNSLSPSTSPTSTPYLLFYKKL

As to `COc1ccc(-c2nc(-c3cc(C(F)(F)F)cc(C(F)(F)F)c3)n(Cc3ccc(C(N)=O)cc3)c2-c2ccc(OC)cc2)cc1`, the activity was 0.0984% in experiment [1], -7.68% in experiment [3] and -1.33% in experiment [4]. In addition, the activity change, negative = inhibition in [2] was -0.694%.
Turning to `CCNC(=O)[C@@H]1CCCN1C(=O)[C@H](CCCN=C(N)N)NC(=O)[C@H](CC(C)C)NC(=O)[C@@H](CC(C)C)NC(=O)[C@H](Cc1ccc(O)cc1)NC(=O)[C@H](CO)NC(=O)[C@H](Cc1c[nH]c2ccccc12)NC(=O)[C@H](Cc1cnc[nH]1)NC(=O)[C@@H]1CCC(=O)N1`, in [5], the Potency result was “inactive”.
Take `C=C1C(=O)O[C@@H]2C[C@@]3(C)CCC[C@H](C)C3=C[C@H]12`: the Potency result in [6], in experiment [7], in experiment [8] and in [9] was “inactive” each time.
As for `CCCc1c(C(C)C)nc(C(C)C)c([C@@H](C)O)c1-c1ccc(F)cc1O`, the figures for the Potency in [10] and in experiment [11] were 2.39 µM (active) and 4.77 µM (active), respectively. The Potency entry in [6], in [8], in experiment [12], in experiment [9] and in experiment [13] was “inactive” throughout.
Consider `Clc1ccccc1CNCC1CCC(CNCc2ccccc2Cl)CC1` (stereo not drawn), for which the Potency result in experiment [14], in [15], in [16], in experiment [11], in [7] and in experiment [8] was “inactive” throughout. In experiment [13], the Potency result is “inactive”. Further, the Potency in experiment [10] is 0.151 µM (active).
Regarding `O=C(O)c1ccc(O)c2ncc(N3CCCN(CCc4cccc5ccccc45)CC3)cc12`, the activity is 15.8% in experiment [1], -19.7% in [3] and -64.3% in experiment [4]. Moreover, in experiment [2], the activity change, negative = inhibition is 8.48%. Also, the Potency result in [17] and in experiment [8] was “inactive” each time.
For `O=C(C1=CCN2c3c(cccc31)OC[C@H]2CN1CCOCC1)c1cccc2ccccc12`, the Potency result in experiment [6] and in experiment [8] was “inactive” each time.
As for `CC[C@@H](C)[C@H]1C(=O)O[C@H](C(C)C)C(=O)N(C)[C@@H](C(C)C)C(=O)O[C@H](C(C)C)C(=O)N(C)[C@@H](C(C)C)C(=O)O[C@H](CC(C)C)C(=O)N1C`, in experiment [6], the Potency entry was “inactive”.
Regarding `C[C@@H]1CCNC(=O)c2cc3ccc(C(=O)Nc4nc5ccccc5n4CCCN(C)C)cc3n21`, the Potency entry in experiment [11], in experiment [6], in experiment [12] and in experiment [9] was “inactive” throughout.
For `CN(C)CCCCCCNC(=O)c1cccc(-c2cc(O)c3ncccc3c2)c1`, the activity is -95.5% in experiment [1], -1.3% in [3] and 4.93% in [4]. In addition, the activity change, negative = inhibition in [2] was found to be 6.43%. Moreover, the Potency result in [17] and in experiment [18] was “inactive” each time.
For the compound `C=C(C)C(=O)O[C@H]1[C@H]2C(=C)C(=O)O[C@@H]2C[C@@H](C)[C@@H]2O[C@@H]2C(=O)[C@](C)(O)[C@@H]1OC(C)=O`, the Potency in experiment [18] is 2.51 µM (active).
As to `N#Cc1ccc2c(c1)CCN(CCC1CCC(NC(=O)c3ccnc4ccccc34)CC1)C2` (stereo not drawn), the Potency entry in experiment [17], in experiment [8], in experiment [12], in experiment [9] and in [13] was “inactive” each time. Moreover, in [18], the Potency is 22.4 µM (active).
For `CCN1CCC[C@@H]1CNC(=O)c1ccc2c(c1)NC(=O)/C(=C/c1ccccc1F)S2`, the Potency in experiment [11] was 12 µM (active). Further, the activity in experiment [1] is -24.5%; in [3], -32%; in experiment [4], -20.2%. Also, the activity change, negative = inhibition in experiment [2] was -8.4%. For the same compound, the Potency result in [6], in experiment [7], in experiment [12] and in experiment [13] was “inactive” throughout.
Take `CC(C)COc1ccc(CNC(=O)N(Cc2ccc(F)cc2)C2CCN(C)CC2)cc1`: the Potency in [10] was 5.35 µM (active). For the same compound, the Potency entry in experiment [6], in experiment [7] and in [13] was “inactive” in each case.
